GALK inhibitor: blocks human galactokinase activity; AID 1868; 270,000 tested, 0.007% active; Purified GALK, Kinase-Glo residual ATP luminescence; P51570; Potency, µM (titrated, usually from 57.5 µM), for inactives: top-dose activity change, negative = inhibition, most hits filed as inhibitors; note: potency is the fitted concentration of half-maximal effect; % is set by controls: 0 for no effect and ±100 for the full control effect
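Galactose (100 uM) and ATP (35 uM) were turned over by 5 nM GALK for 1 h at RT. Kinase-Glo Plus then converted the remaining ATP into a luminescent signal.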
PI4K2A block: blocks human PI4K2A kinase activity | Q9BTU6 | purified PI4K2A, ADP-Glo luminescence, 1 h; active compounds read low | activity change, negative = inhibition, % at 76.9 µM | 420,000 tested, 0.13% active; in the data active = activity change below about -50%; inconclusive = mostly about -30% to -49%;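 note: -100% = wells without enzyme as full effect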
Target sequence (Q9BTU6 whole entry, looked up): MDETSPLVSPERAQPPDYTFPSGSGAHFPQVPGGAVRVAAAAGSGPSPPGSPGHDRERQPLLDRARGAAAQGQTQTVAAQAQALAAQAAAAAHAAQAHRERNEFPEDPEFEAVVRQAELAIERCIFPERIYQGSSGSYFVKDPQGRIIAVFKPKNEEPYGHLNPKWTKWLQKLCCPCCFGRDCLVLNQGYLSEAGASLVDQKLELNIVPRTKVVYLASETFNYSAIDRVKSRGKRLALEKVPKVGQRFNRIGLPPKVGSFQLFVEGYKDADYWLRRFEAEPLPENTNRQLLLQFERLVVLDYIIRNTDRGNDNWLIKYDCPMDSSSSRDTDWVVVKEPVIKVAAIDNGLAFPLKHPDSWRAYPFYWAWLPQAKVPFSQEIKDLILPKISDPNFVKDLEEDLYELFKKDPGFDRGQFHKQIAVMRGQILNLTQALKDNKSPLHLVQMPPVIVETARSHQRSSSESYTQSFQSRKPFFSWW
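ADP-Glo luminescence measured ADP generated by PI4K2A enzyme (4 ug/mL before mixing) with 1.2 mM PI substrate (pre-mix) and 300 microM ATP (pre-mix). Tris pH7.5 buffer with MgCl2, Triton X-100; 1 h reaction at ambient temperature.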
HTT cytoprotect: cytoprotection in Huntington HTT-Q103 PC12 cell model. PC12 HTT-Q103 induced, cytoprotection, ATP luminescence, 40 h. Potency, µM (titrated, usually from 56.4 µM), for the others: cytoprotection (ATP increase), most hits filed as activators. 230,000 tested, 0.14% active; note: potency is the fitted concentration of half-maximal effect; % of control where 0% means no effect; nearly all actives have a fitted effect of over 45% in size
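PC12 cells stably carrying ecdysone-inducible Htt exon 1 (Q103)–GFP were induced with 100 nM tebufenozide (final) alongside library compounds in a dose series. Cytoprotection was scored as retained ATP by ATPlite luminescence.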
HttQ103 aggreg: inhibitors of mutant huntingtin aggregate formation in PC12 cells; 220,000 tested, 1.1% active; Potency, µM (highest dose often 46.1 µM), inactives show top-dose activity change, negative = inhibition, hits mostly inhibitors; AID 1688; PC12 HttQ103-GFP aggregates, Acumen cytometry, 40 h; note: potency is the fitted concentration of half-maximal effect; % is set by controls: 0 for no effect and ±100 for the full control effect; nearly all actives have a fitted effect of over 60% in size
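Quantitative HTS on tebufenozide-induced (100 nM) PC12 cells stably expressing polyQ103 Huntingtin exon 1–GFP. Reduction of bright GFP aggregates, detected by laser scanning cytometry after lysis, identified actives across the titration.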
* hit, by the source's call; ? = inconclusive; · = no result shown; ! = not confirmed by another sample; [ ] = another dose, or the depositor's remark. Shown is part of a subset that was picked to be rich in hits. Unless noted, calls come from the whole dose curve; as a rule, active = well fitted curve in the direction sought with a large enough effect; inconclusive = small, poorly fitted or top-dose-only effect, or another doubt; inactive = no such curve, though single readings can be large; an effect the other way counts as inactive or inconclusive.

SMILES	GALK inhibitor	PI4K2A block	HTT cytoprotect	HttQ103 aggreg
C=CCNc1nc2c(c(=O)n(C)c(=O)n2C)n1CC	-0.4%	-2.7	-27.5%	12.6µM*
CCOC(=O)c1sc(NC(=O)c2cc(-c3ccc(C)cc3)nc3ccccc23)c(C#N)c1C	0.0%	3.3	-70.4%	10µM*
Cc1ccc(C)c(NC(=S)NCCSc2ccc(Cl)cc2)c1	-3.6%	-3.4	0.1%[0.074 µM]	-14.0%
O=C(Nc1ccc(Cl)c(Cl)c1)Nc1nnc(-c2ccncc2)s1	-0.3%	-12.8	-2.7%[10 µM]	?
COc1ccc(-c2nc(-c3ccccc3)oc2NC(C)C)cc1	·	·	-2.3%	·
COc1ccc(NC(=O)Nc2nnc(-c3ccncc3)s2)cc1	-0.7%	-6.6	-23.5%	20µM*
Cc1ccc(S(=O)(=O)NCCSc2nnnn2-c2ccc(C(N)=O)cc2)cc1	-2.2%	-5.0	-5.6%	2.0%
CCCCCCCCCn1c2c(c(=N)c3c1CCC3)CCC2	-2.7%	1.4	-51.7%[10 µM]	1.26µM*
C[C@@H](O)[C@H]1C(=O)N2C(C(=O)O)=C([C@H]3CCCO3)S[C@H]12	·	3.1	·	·
O=C(Nc1ccc(N2CCCCC2)c(Cl)c1)c1ccc(N2CCOCC2)c([N+](=O)[O-])c1	1.3%	1.8	-32.6%	11.2µM*
COc1ccc(-c2c[n+](CC(=O)OC3CC(C)CCC3C(C)C)c3n2CCC3)cc1 (stereo unspecified)	-3.3%	-3.5	-30.5%[10 µM]	10µM*
O=C(c1ccc(Br)cc1)c1coc2ccc(O)cc12	·	5.2	·	·
Cc1ccc2nc(-c3ccc(N)cc3)sc2c1	6.6%	-13.5	-63.7%[10 µM]	-10.6%[9.22 µM]
O=C(/C=C/c1ccco1)N1CCc2ccccc21	-2.0%	-52.9*	-124.0%	?
COc1ccc(NC(C)=O)cc1NC(=O)c1c(C)noc1C	·	1.9	·	·
COc1cc(/C=C2/C(=O)N(c3cccc(Br)c3)N=C2C)cc(OC)c1O	·	-54.0*	·	·
O=C(O)c1cc(N2N=C(C(F)(F)F)/C(=C/C=C/c3ccco3)C2=O)ccc1Cl	-17.5%	-66.7*	-16.1%[10 µM]	0.5%[9.22 µM]
OCCCc1nc2n(n1)C(c1ccccc1)C=C(c1ccc(F)cc1)N2 (stereo unspecified)	-2.8%	-66.4*	-8.3%[10 µM]	-1.8%
c1cnc(N2CCN(c3ncnc4c3oc3ccccc34)CC2)nc1	3.1%	·	-19.2%[0.074 µM]	-1.1%
CC(C)C(=O)NC(c1ccccc1)c1cc([N+](=O)[O-])c2cccnc2c1O (stereo unspecified)	·	2.2	-8.1%[10 µM]	8.91µM*
COC(=O)[C@]12C[C@H](CC(=O)N3CCSCC3)C(=O)N(Cc3cccc4ccccc34)C1=C[C@H](C1CCCC1)O[C@@H]2C	·	0.5	·	·
COc1cc(N/N=C/c2ccccc2O)ncn1	0.1%	-9.7	33.5%[10 µM]	?
COCCNc1nc2c(c(=O)n(C)c(=O)n2C)n1Cc1cccc(C)c1	9.8%	-1.1	-12.1%[10 µM]	15.8µM*
COC(=O)c1cc(CSc2nnc(NC3CCCCC3)s2)oc1C	0.0%	-7.0	7.1%	28.2µM*
O=C1C(Cl)=C(Nc2ccc3cn[nH]c3c2)C(=O)c2ccccc21	4.0%	-7.2	-98.1%[10 µM]	3.98µM*
SMILES	GALK inhibitor	PI4K2A block	HTT cytoprotect	HttQ103 aggreg
NC(=O)c1sc2nc(-c3ccccc3)c3c(c2c1N)CCCC3	-1.6%	-0.9	-31.5%	6.31µM*
O=C(N/N=C(\c1ccccc1)c1ccccn1)c1cccc([N+](=O)[O-])c1	0.4%	6.7	-139.3%	6.31µM*
COc1ccc2[nH]cc(C(=O)CN3CCCC(C)C3)c2c1 (stereo unspecified)	0.8%	0.4	-8.7%[0.074 µM]	2.3%
COc1ccc(C(=O)O/N=C(\C)c2nccs2)cc1	10.2%	?	-9.4%	1.1%
O=C(Nc1ccc(Cl)cc1)N1CCN(c2ccc3nnc(-c4ccc(F)cc4)n3n2)CC1	-1.8%	5.4	-13.6%[10 µM]	22.4µM*
Cc1ccc(N/C(N)=N/c2nc(C)cc(N3CCCCC3)n2)c(C)c1	5.1%	-6.3	-44.3%	12.6µM*
O=C1Cc2c([nH]c3ccc(Br)cc23)-c2ccccc2N1	·	-3.3	15.8µM*!	·
C=C(CO)[C@H]1Cc2c(ccc3c2O[C@H]2COc4cc(OC)c(OC)cc4[C@@H]2C3=O)O1	·	·	2.3%	·
C[C@@H]1CCC2[C@](C)(CO)[C@@H](O)CC[C@]2(C)[C@]12CCC(CO)(CCO)O2 (stereo partly specified)	·	·	-14.6%	·
Cc1cc(C)c(NC(=O)CSc2nc3ccc(NC(=O)CSc4nnnn4Cc4ccccc4)cc3s2)c(C)c1	·	-2.5	·	·
COc1ccc(C(=O)N[C@@H]2CC[C@@]34CCCN3C(=O)CCC[C@H]4[C@H]2C)cc1	·	-4.3	·	·
Cc1ccc(NC(=O)c2ccc(NCCCN3CCOCC3)c([N+](=O)[O-])c2)cc1Cl	0.7%	4.4	26.5%[10 µM]	25.1µM*

High-throughput results as filed in PubChem.
